Measured values published in PubChem BioAssay (NCI).
About 79,000 compounds went through this panel and 15% of them were active in at least one assay; those are over-represented in the sample as a whole. The source made the active and inactive calls. Rule as the data show it: active = growth inhibition above about 70%; inactive = the rest.

Assays:
[1] = NCI Yeast Anticancer Drug Screen. Data for the rad52 strain (AID 147);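 also: 0% = growth of vehicle-treated control cultures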; settings: S. cerevisiae rad52 mutant growth inhibition, active compounds read high
Method in brief: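 Here a repair-compromised yeast strain receives each compound; its growth is then quantified and normalised to vehicle-only controls.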

[2] = NCI Yeast Anticancer Drug Screen. Data for the wt1 strain (AID 149);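 also: 0% = growth of vehicle-treated wt1 cultures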; settings: S. cerevisiae wt1 strain (SPY 50644) growth inhibition, active compounds read high
Method in brief: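 Measured: growth of wt1 yeast under compound versus vehicle treatment, reported as inhibition.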

[3] = NCI Yeast Anticancer Drug Screen. Data for the rad50EPP+ strain (AID 151);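 also: 0% = growth of vehicle-treated control cultures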; settings: S. cerevisiae rad50 mutant strain, active compounds read high
Method in brief: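 Read-out is yeast growth inhibition relative to vehicle; cells used were the rad50EPP+ strain.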

[4] = NCI Yeast Anticancer Drug Screen. Data for the mgt1 strain (AID 153); settings: S. cerevisiae mgt1 mutant growth inhibition, active compounds read high
Method in brief: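 Measured: inhibition of mgt1 yeast growth by compound, normalized to vehicle-treated cultures.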

[5] = NCI Yeast Anticancer Drug Screen. Data for the rad50 strain (AID 155);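 also: 0% = growth of vehicle-only cultures of the same strain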; settings: S. cerevisiae rad50 strain growth inhibition, active compounds read high
Method in brief: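 Growth of the mutant yeast was measured after compound exposure and referenced to vehicle-treated cultures.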

[6] = NCI Yeast Anticancer Drug Screen. Data for the mec2-1 strain (AID 157); settings: S. cerevisiae mec2-1 strain, active compounds read high
Method in brief: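 Using mec2-1 yeast: add compound, measure growth, express inhibition versus vehicle-treated cultures.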

[7] = NCI Yeast Anticancer Drug Screen. Data for the rad14 strain (AID 159);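 also: 0% = growth of vehicle-treated control cultures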; settings: S. cerevisiae rad14 strain growth inhibition, active compounds read high
Method in brief: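 Here, inhibition of yeast growth was measured after compound exposure, using a strain with a genetic defect in DNA damage repair and vehicle-treated cultures as the reference.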

[8] = NCI Yeast Anticancer Drug Screen. Data for the sgs1 mgt1 strain (AID 161);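 also: 0% = growth of cultures given vehicle only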; settings: S. cerevisiae sgs1 mgt1 strain, active compounds read high
Method in brief: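 Growth of a repair-deficient yeast mutant was monitored after compound treatment and expressed as inhibition relative to vehicle-treated cultures.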

[9] = NCI Yeast Anticancer Drug Screen. Data for the CLN2oe strain (AID 163);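 also: 0% = growth of vehicle-only control cultures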; settings: S. cerevisiae CLN2oe strain, active compounds read high
Method in brief: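 Whole-cell yeast growth assay. A strain engineered for altered cell-cycle control received compound, and inhibition relative to vehicle-treated cultures was recorded.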

[10] = NCI Yeast Anticancer Drug Screen. Data for the cln2 rad14 strain (AID 165);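 also: 0% = growth equal to vehicle treated cultures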; settings: S. cerevisiae cln2 rad14 strain, active compounds read high
Method in brief: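 Yeast strain cln2 rad14, bearing defects in cell cycle control and DNA repair, serves as the test system; values reflect growth inhibition compared with vehicle.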

[11] = NCI Yeast Anticancer Drug Screen. Data for the bub3 strain (AID 167); settings: S. cerevisiae bub3 mutant strain, active compounds read high
Method in brief: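 Whole-cell yeast assay. The mutant strain was incubated with compounds, and growth inhibition was determined by comparison with vehicle-treated cells.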

[12] = NCI Yeast Anticancer Drug Screen. Data for the wt2 strain (AID 169);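 also: 0% = growth of vehicle-treated yeast cultures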; settings: S. cerevisiae wt2 strain growth inhibition, active compounds read high
Method in brief: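 Treated yeast vs. vehicle-treated yeast: growth inhibition determined.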

[13] = NCI Yeast Anticancer Drug Screen. Data for the mlh1 strain (AID 171);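 also: 0% = growth of vehicle-treated control cultures of the same strain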; settings: S. cerevisiae mlh1 strain growth inhibition, active compounds read high
Method in brief: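 A yeast strain with a defined genetic lesion serves as the test organism. Cultures receive compound or vehicle, and growth is measured.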

[14] = NCI Yeast Anticancer Drug Screen. Data for the sgs1 strain (AID 173);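 also: 0% = growth of vehicle-only control cultures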; settings: S. cerevisiae sgs1 mutant, active compounds read high
Method in brief: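 A genetically defined yeast mutant is incubated with the test compound, and its growth is compared to that of the same strain given vehicle.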

[15] = NCI Yeast Anticancer Drug Screen. Data for the mlh1 rad18 strain (AID 175); settings: S. cerevisiae mlh1 rad18 strain growth inhibition, active compounds read high
Method in brief: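 Steps: expose repair-defective yeast to compound; measure growth; express inhibition against vehicle-treated controls.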

[16] = NCI Yeast Anticancer Drug Screen. Data for the rad18 strain (AID 177); settings: S. cerevisiae rad18 mutant growth inhibition, active compounds read high
Method in brief: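 Measured value is growth inhibition of a yeast strain bearing a DNA repair alteration, referenced to vehicle-treated cells.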

[17] = at 5.0 µM (retest, dose inferred, filed as 0.5)
[18] = at 50.0 µM (retest, dose inferred, filed as 5.0)

Measured: growth inhibition

C/C(=N\NC(=S)N1CCCCC1)c1cccc(C)n1
active: [1]; at 3.7 µM 91% | [1]; at 11.0 µM 97% | [1]; at 33.0 µM 99% | [1]; at 100.0 µM 99% | [2]; at 3.7 µM 95% | [2]; at 11.0 µM 98% | [2]; at 33.0 µM 99% | [2]; at 100.0 µM 99% | [3]; at 11.0 µM 95% | [3]; at 33.0 µM 99% | [3]; at 100.0 µM 99% | [4]; at 3.7 µM 94% | [4]; at 11.0 µM 99% | [4]; at 33.0 µM 99% | [4]; at 100.0 µM 98% | [5]; at 3.7 µM 94% | [5]; [17] 89% | [5]; at 11.0 µM 98% | [5]; at 33.0 µM 98% | [5]; [18] 100% | [5]; at 50.0 µM 89.7% | [5]; at 100.0 µM 98% | [6]; at 3.7 µM 92% | [6]; [17] 86% | [6]; at 11.0 µM 96% | [6]; at 33.0 µM 99% | [6]; [18] 100% | [6]; at 50.0 µM 92.2% | [6]; at 100.0 µM 99% | [7]; at 3.7 µM 97% | [7]; at 11.0 µM 99% | [7]; at 33.0 µM 100% | [7]; at 100.0 µM 99% | [8]; [17] 81% | [8]; [18] 99% | [8]; at 50.0 µM 85.8% | [9]; at 3.7 µM 94% | [9]; at 11.0 µM 99% | [9]; at 33.0 µM 100% | [9]; at 100.0 µM 99% | [10]; [17] 93% | [10]; [18] 99% | [10]; at 50.0 µM 90.7% | [11]; at 3.7 µM 87% | [11]; [17] 93% | [11]; at 11.0 µM 99% | [11]; at 33.0 µM 99% | [11]; [18] 99% | [11]; at 50.0 µM 89.2% | [11]; at 100.0 µM 99% | [12]; at 3.7 µM 94% | [12]; at 11.0 µM 97% | [12]; at 33.0 µM 98% | [12]; at 100.0 µM 99% | [13]; at 3.7 µM 92% | [13]; at 11.0 µM 96% | [13]; at 33.0 µM 96% | [13]; at 100.0 µM 96% | [14]; at 3.7 µM 91% | [14]; at 11.0 µM 98% | [14]; at 33.0 µM 98% | [14]; at 100.0 µM 98% | [15]; [17] 81% | [15]; [18] 99% | [15]; at 50.0 µM 86.2% | [16]; at 3.7 µM 90% | [16]; at 11.0 µM 98% | [16]; at 33.0 µM 98% | [16]; at 100.0 µM 97%
inactive: [1]; at 1.2 µM -4% | [2]; at 1.2 µM 41% | [3]; at 1.2 µM -8% | [3]; at 3.7 µM 38% | [4]; at 1.2 µM 49% | [5]; at 1.2 µM 23% | [6]; at 1.2 µM 39% | [7]; at 1.2 µM 45% | [9]; at 1.2 µM 50% | [11]; at 1.2 µM 21% | [12]; at 1.2 µM -10% | [13]; at 1.2 µM 1% | [14]; at 1.2 µM 9% | [16]; at 1.2 µM 7%

COc1ccc(NC(=S)N/N=C(\c2ccccc2)c2ccccn2)cc1
inactive: [1]; at 1.2 µM -3% | [1]; at 3.7 µM -3% | [1]; at 11.0 µM -3% | [1]; at 33.0 µM 59% | [2]; at 1.2 µM -4% | [2]; at 3.7 µM -3% | [2]; at 11.0 µM -3% | [2]; at 33.0 µM 50% | [3]; at 1.2 µM 0% | [3]; at 3.7 µM 4% | [3]; at 11.0 µM 5% | [3]; at 33.0 µM 3% | [3]; at 100.0 µM 55% | [4]; at 1.2 µM -1% | [4]; at 3.7 µM -6% | [4]; at 11.0 µM 8% | [4]; at 33.0 µM 52% | [5]; at 1.2 µM 0% | [5]; at 3.7 µM 1% | [5]; [17] 12% | [5]; at 11.0 µM -34% | [5]; at 33.0 µM 59% | [5]; at 50.0 µM 68.1% | [6]; at 1.2 µM 0% | [6]; at 3.7 µM -7% | [6]; [17] 13% | [6]; at 11.0 µM -5% | [6]; at 33.0 µM 61% | [7]; at 1.2 µM -4% | [7]; at 3.7 µM -4% | [7]; at 11.0 µM -6% | [7]; at 33.0 µM 65% | [8]; [17] -34% | [9]; at 1.2 µM -1% | [9]; at 3.7 µM -4% | [9]; at 11.0 µM -4% | [9]; at 33.0 µM 55% | [10]; [17] 33% | [11]; at 1.2 µM -6% | [11]; at 3.7 µM 4% | [11]; [17] 35% | [11]; at 11.0 µM 4% | [11]; at 33.0 µM -4% | [11]; at 100.0 µM 66% | [12]; at 1.2 µM -4% | [12]; at 3.7 µM -4% | [12]; at 11.0 µM -3% | [12]; at 33.0 µM 53% | [13]; at 1.2 µM -4% | [13]; at 3.7 µM -4% | [13]; at 11.0 µM -2% | [13]; at 33.0 µM 60% | [14]; at 1.2 µM -5% | [14]; at 3.7 µM -4% | [14]; at 11.0 µM 0% | [14]; at 33.0 µM 52% | [15]; [17] 55% | [16]; at 1.2 µM -3% | [16]; at 3.7 µM 0% | [16]; at 11.0 µM -2% | [16]; at 33.0 µM 51%
active: [1]; at 100.0 µM 96% | [2]; at 100.0 µM 95% | [4]; at 100.0 µM 95% | [5]; [18] 89% | [5]; at 100.0 µM 95% | [6]; [18] 75% | [6]; at 50.0 µM 74.7% | [6]; at 100.0 µM 95% | [7]; at 100.0 µM 95% | [8]; [18] 91% | [8]; at 50.0 µM 78.3% | [9]; at 100.0 µM 95% | [10]; [18] 88% | [10]; at 50.0 µM 79.2% | [11]; [18] 90% | [11]; at 50.0 µM 83.9% | [12]; at 100.0 µM 96% | [13]; at 100.0 µM 94% | [14]; at 100.0 µM 97% | [15]; [18] 90% | [15]; at 50.0 µM 83.7% | [16]; at 100.0 µM 95%
